# Assay outcomes deposited in PubChem by National Center for Advancing Translational Sciences (NCATS).
# Shown are actives, neighbours in structure and some others; about 17% of the full set was active somewhere.
# DT40 TDP1 CPT = growth inhibition of DT40 Tdp1-/-;hTDP1 cells with camptothecin (screen for TDP1 inhibitors) | chicken DT40 Tdp1-/-;hTDP1 cells + 20 nM CPT, ATP luminescence, 48 h | Potency, µM (doses to about 46.2 µM), for the others: at the highest dose activity change, negative = growth inhibition, most hits filed as inhibitors | 420,000 compounds, 12% hits; further: on the % scale 0 is the no-effect control and ±100 the full control effect; nearly all actives have a fitted effect of over 55% in size
#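 Cell growth measured by CellTiter-Glo luminescence after a minimum 48 h, 37 C compound exposure with 20 nM CPT in Tdp1-knockout DT40 cells stably expressing hTDP1, seeded 400/well; qHTS titration format.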
# DT40 TDP1 no CPT = qHTS for Inhibitors of human tyrosyl-DNA phosphodiesterase 1 (TDP1): qHTS in cells in absence of CPT; DT40 Tdp1-/- hTDP1 cells, no CPT, ATP luminescence, 48 h; Potency, µM (top dose mostly 46.2 µM), inactives show at the top dose activity change, negative = growth inhibition, hits mostly inhibitors; 420,000 compounds, 15% hits; further: on the % scale 0 is the no-effect control and ±100 the full control effect; nearly all actives have a fitted effect of over 55% in size
#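 A cellular qHTS used chicken DT40 cells lacking endogenous Tdp1 but carrying stably transfected human TDP1. Compounds were applied without camptothecin, and cell growth kinetics were judged by ATP-dependent luminescence after ≥48 hr.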
# HT1080 IDH1KD tx = HT-1080 IDH1 knockdown cell toxicity (counter line) | Potency, µM (highest dose often 46.1 µM), for the others: top-dose activity, negative = toxicity, hits mostly cytotoxic | 360,000 compounds, 2% hits | HT-1080 IDH1 knockdown viability, ATP luminescence, 48 h;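 further: 0% = DMSO wells and -100% = cell-free medium wells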
#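 In this qHTS, HT-1080 cells depleted of IDH1 are exposed for 48 h at 37 °C to compound titrations. Toxicity is scored from CellTiter-Glo luminescence, with DMSO as full viability and medium alone as none.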
# TGFb SMAD3 inh = inhibitors of TGF-b signaling. Potency, µM (doses to about 46.1 µM), for inactives: at the top dose activity, negative = inhibition, usual class: inhibitors. 410,000 compounds, 1.2% hits. AID 588855. HepG2 CAGA-GFP TGF-b/SMAD3 reporter, GFP fluorescence, 18 h; TGF-beta stimulated, 500 pg/mL final; further: on the % scale 0 is the no-effect control and ±100 the full control effect; nearly all actives have a fitted effect of over 65% in size
#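 GFP signal (ex488/em500-530) from TGF-beta-stimulated HEPG2 CAGA-GFP cells, 500 pg/mL final, 18 h at 37 degrees C in DMEM plus 1% FBS, normalized to unstimulated and DMSO-stimulated controls.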
# HT1080-NT tox = kills 2HG-producing HT-1080-NT fibrosarcoma cells; HT-1080-NT fibrosarcoma viability, CellTiter-Glo ATP luminescence, 48 h; Potency, µM (series often up to 46.1 µM), for inactives: at the top dose activity, negative = less viability, actives largely listed as cytotoxic; 360,000 compounds, 1.6% hits; AID 686970;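 further: NT is the 2HG producing partner of a matched IDH1 knockdown line; 0% = DMSO-treated cells and -100% = media-only wells without cells; nearly all actives have a fitted effect of over 55% in size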
#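 Fibrosarcoma NT cells, 750 per well in 5% FBS RPMI, were exposed to compound for 48 hours. Viability: CellTiter-Glo luminescence.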
# HepG2 tox = HepG2 cytotoxicity, counter-screen for TGF-b inhibitors | AID 588856 | 410,000 compounds, 0.76% hits | Potency, µM (highest dose often 46.1 µM), without a hit: at the top dose activity change, negative = cytotoxicity, most hits filed as cytotoxic | HepG2 CAGA-GFP viability, ATP luminescence, 18 h
#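 HepG2 CAGA-GFP cells (1000/well, DMEM with 1% FBS) received compound, then TGF-beta at 500 pg/mL final, and were incubated 18 hours at 37 degrees C. Viability was read by CellTiter-Glo luminescence. Media-only wells were set as complete cell-killing and DMSO as no toxicity.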
# Starred values were filed as active, the others as inactive; ? = inconclusive; . = no result given; ! = a repeat was not active; [ ] = dose if it differs, or a comment. The call rests on the fitted dose curve; in most records, active means well fitted curve in the direction sought with a large enough effect; inconclusive means small, poorly fitted or top-dose-only effect, or another doubt; inactive means no such curve, though single readings can be large; an effect the other way counts as inactive or inconclusive. Potency means the concentration at half of the fitted maximal effect.
SMILES,DT40 TDP1 CPT,DT40 TDP1 no CPT,HT1080 IDH1KD tx,TGFb SMAD3 inh,HT1080-NT tox,HepG2 tox
COc1cccc(CN(Cc2ccco2)S(=O)(=O)c2ccc(S(=O)(=O)NCc3ccccc3)cc2)c1OC,29µM*,?,-11%,-28%,1%,-1%
Cc1ccc(S(=O)(=O)C=CS(=O)(=O)c2ccc(C)cc2)cc1,1µM*,0.73µM*,?,?,?,-112%
CNC(=O)CN(Cc1ccccc1)S(=O)(=O)c1ccc(Cl)cc1,-9%,4%,-10%,-2%,1%,-26%
O=c1ccn(Cc2ccccc2)c2ccccc12,12µM*,13µM*,1%,?,1%,-12%
O=C(CNc1cccc2ccccc12)N/N=C/c1ccc[nH]1,9%,-12%,?,2%,-4%,3%
CC(C(=O)NC1CCCc2ccccc21)N1CCN(c2ccc(F)cc2)CC1 (stereo not drawn),?,16µM*,-24%,-9%,-19%,-2%
COc1ccc(N)cc1C#N,?,-3%,-1%,-2%,-1%,-9%
CN(C)S(=O)(=O)c1cccc(NC(=O)c2ccc(-n3cncn3)c([N+](=O)[O-])c2)c1,?,-12%,-1%,-19%,4%,-11%
Cc1ccc(S(=O)(=O)/C=C\C#N)cc1,0.6µM*,0.67µM*,.,.,.,.
CC(SC(C)C(=O)NN=Cc1cccc(Cl)c1)C(=O)NN=Cc1cccc(Cl)c1 (stereo not drawn),?,16µM*,?,0%,-20%,-31%
O=C(c1ccccc1-c1nc(-c2ccc(F)cc2)no1)N1CCCC1,?,23µM*,-1%,9%,-6%,-14%
COc1ccc(CNC(=O)c2cccc(S(=O)(=O)N3CCN(c4ccc(F)cc4)CC3)c2)cc1,?,?,-4%,-7%,-3%,-13%
NC(=O)CC(NC(=O)Cc1ccc(Br)cc1)c1ccc(N2CCC(N3CCCC3)CC2)c([N+](=O)[O-])c1 (stereo not drawn),-5%,-16%,-2%,-3%,4%,-8%
CN(C(=O)c1ccccc1Cl)C1CCCCC1,-7%,-18%,-2%,17%,17%,0%
COc1cc2cc(CCCOC(=O)c3ccco3)oc(=O)c2cc1OC,-10%,-12%,0%,2%,6%,2%
COC(=O)c1ccc2nc(-c3ccco3)c(Cc3ccccc3)n2c1,26µM*,21µM*,?,11µM*,?,-35%
COc1ccc(CNc2nc(-c3ccc(OC)cc3)cc(C(F)(F)F)n2)cc1,13µM*,5.8µM*,.,-29%,.,-19%
N#Cc1ccccc1NS(=O)(=O)c1cc2c3c(c1)CCC(=O)N3CCC2,-2%,-8%,-7%,-17%,-1%,-1%
COc1cc(NC(C)CCCN)c2ncccc2c1 (stereo not drawn),?,7.2µM*!,?,?,16µM*,-55%
Cc1cccc(N=N/C(=C\O)C(=O)c2ccc(Br)cc2)c1,8.2µM*,?,?,10µM*,?,-70%
CCOC(=O)c1cnc2c(OC)cccc2c1N1CCN(c2ccccc2F)CC1,18µM*,18µM*,.,?,.,-88%
CCc1ccc(C(=O)C(C)OC(=O)C2COc3ccccc3O2)cc1 (stereo not drawn),-5%,-2%,13%,-28%,11%,-13%
Cc1nc(N(C)C)c2sc(=S)n(Cc3ccccc3)c2n1,12%,7%,21%,9%,7%,3%
CCOC(=O)c1c(NC(=O)c2nn(CC)cc2Br)sc2c1CCCCC2,18µM*,?,9%[9.24 µM],1%,8%,-28%
Cc1nc(SCC(=O)NCCc2ccccc2)c2oc3ccccc3c2n1,3%,-13%,-4%,4%,-2%,-3%
SMILES,DT40 TDP1 CPT,DT40 TDP1 no CPT,HT1080 IDH1KD tx,TGFb SMAD3 inh,HT1080-NT tox,HepG2 tox
Cc1nn(C(C)C(=O)NCc2ccco2)c(C)c1[N+](=O)[O-] (stereo not drawn),6%,7%,16%,0%,25%,28%
CC(=O)Oc1ccc(Cl)cc1CN(C(C)=O)C1CCCCC1,23µM*,?,-15%,0%,-23%,-12%
CCNC(=O)c1c(NC(=O)Cc2coc3cc(C)ccc23)sc2c1CCCC2,12µM*,18µM*,.,29%,.,4%
N=c1c2c(-c3ccccc3)c(-c3ccccc3)n(Cc3ccco3)c2ncn1CCCO,13µM*,23µM*,8.2µM*,25µM*,21µM*,18µM*
Cc1ccc(NC(=O)NNS(=O)(=O)c2ccc(Br)cc2)cc1,-4%,-15%,0%,0%,-5%,-1%
CCN(CC(=O)NCc1ccc(F)cc1)C(=O)/C=C/c1ccc(S(=O)(=O)N(CC)CC)cc1,23µM*,21µM*,4.6µM*,4%,16µM*,-6%
CCCC(=O)Nc1nc(C)c(-c2csc(Nc3ccc(Cl)cc3)n2)s1,12µM*,?,-21%,-11%,-21%,-9%
O=C(CC1C(=O)NCCN1C(=O)Nc1ccccc1)Nc1cc(Cl)cc(Cl)c1 (stereo not drawn),-3%,-1%,26µM*,?,16µM*,-46%
CCCOc1ccc(/C=N/NC(=S)Nc2ccccc2[N+](=O)[O-])c(O)c1,5.8µM*,5.2µM*,15µM*,?,9.2µM*,-19%
CC(=O)c1cccc(NC(=O)Nc2cnn(Cc3ccc(Cl)cc3Cl)c2)c1,?,?,14µM*,?,?,-21%
Cc1ccc2occ(/C=N/NC(=O)c3ccncc3)c(=O)c2c1,0%,-14%,1%,1%,-5%,23%
C=CCNC(=O)c1cccc(NS(=O)(=O)c2ccc(Cl)cc2)c1,-23%,-7%,0%,-1%,-1%,-11%
CSc1ccccc1OCc1cc(C(=O)N(C)Cc2nonc2C)no1,?,?,0%,-16%,-10%,-10%
COc1ccc(NS(=O)(=O)c2cccc(C(=O)NNC(=O)CNC(=O)c3ccco3)c2)cc1,14%,17%,16%,-3%,14%,-10%
